The values that follow come from article PMC4336329 (PLoS ONE, 2015).

Out of some 310,000 compounds screened, about 14,000 (4.5%) showed an effect of 50% or more. Effects have a minus sign here. Only a selection was taken, and strong results are over-represented in it overall. Where a SMILES comes first, the peptide text is derived from it. [ ]: non-standard residue; d: D form. The star is where a group is joined. ξ: configuration not given here. Cbz = O=C(OCc1ccccc1)*; ξV = CC(C)C(N)C(=O)O
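Further: peak tail current of the secondary pulse compared with the same well before compound.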

The target in this assay is human ether-à-go-go-related gene (hERG) potassium channel (human, UniProt Q12809). The experiment in a line: primary screen, population patch clamp on CHO cells stably expressing hERG; higher = less effect of the substance.
Sequence of human ether-à-go-go-related gene (hERG) potassium channel (Q12809 whole entry, looked up): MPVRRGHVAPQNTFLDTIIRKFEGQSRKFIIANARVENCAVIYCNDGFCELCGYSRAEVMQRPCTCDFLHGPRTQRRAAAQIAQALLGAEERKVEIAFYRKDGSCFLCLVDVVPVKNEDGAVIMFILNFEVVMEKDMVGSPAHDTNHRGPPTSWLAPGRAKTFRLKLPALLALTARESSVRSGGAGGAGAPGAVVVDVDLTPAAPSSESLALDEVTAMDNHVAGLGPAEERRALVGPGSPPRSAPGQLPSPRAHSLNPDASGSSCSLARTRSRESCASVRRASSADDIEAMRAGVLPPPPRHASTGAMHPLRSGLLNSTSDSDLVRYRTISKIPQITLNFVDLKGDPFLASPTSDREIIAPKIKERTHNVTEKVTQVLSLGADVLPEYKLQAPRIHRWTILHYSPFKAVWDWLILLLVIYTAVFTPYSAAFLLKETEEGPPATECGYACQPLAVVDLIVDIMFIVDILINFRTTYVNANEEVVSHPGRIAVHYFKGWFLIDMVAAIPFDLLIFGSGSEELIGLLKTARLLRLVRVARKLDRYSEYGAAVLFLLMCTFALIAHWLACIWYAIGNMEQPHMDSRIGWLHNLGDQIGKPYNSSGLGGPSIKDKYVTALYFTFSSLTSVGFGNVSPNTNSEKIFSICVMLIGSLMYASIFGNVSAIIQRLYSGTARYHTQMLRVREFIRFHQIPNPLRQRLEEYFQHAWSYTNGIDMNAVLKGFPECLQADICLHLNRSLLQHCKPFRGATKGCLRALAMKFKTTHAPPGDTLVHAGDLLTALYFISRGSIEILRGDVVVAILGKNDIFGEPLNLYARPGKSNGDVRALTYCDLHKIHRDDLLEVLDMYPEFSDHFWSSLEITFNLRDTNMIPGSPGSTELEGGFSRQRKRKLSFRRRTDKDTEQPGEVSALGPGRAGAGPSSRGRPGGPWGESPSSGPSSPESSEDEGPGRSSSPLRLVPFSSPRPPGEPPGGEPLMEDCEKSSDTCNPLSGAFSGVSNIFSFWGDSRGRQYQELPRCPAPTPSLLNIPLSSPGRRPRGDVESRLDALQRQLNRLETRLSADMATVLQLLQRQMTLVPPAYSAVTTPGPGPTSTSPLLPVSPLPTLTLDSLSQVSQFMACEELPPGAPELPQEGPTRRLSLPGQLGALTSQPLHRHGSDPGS
On to `NC(=O)c1ccc(NC(=O)CN2CCN(c3ccccc3)CC2)cc1`, for which the “hERG current change (%, negative = inhibition) at 10uM” value was 12.6%.
Next, `CC(C)Sc1nnc(-c2c[nH]c3ccccc23)n1C`: 1.3%; `O=C(CN1CCCC1c1cccs1)Nc1cccc(S(=O)(=O)N2CCCC2)c1` (centres unmarked): -0.843%.
Next, `COc1ccc(CCNC(=O)[C@@H](NC(=O)N2CCn3c2nc2ccccc23)C(C)C)cc1OC`: -14.3%; `COc1ccc(Cl)cc1S(=O)(=O)N1CCCC(C(=O)NCc2ccncc2)C1` (centres unmarked): -25.7%; `Cc1[nH]c2ccccc2c1/C=N/NC(=S)NC(C)C`: 12.1%.
Next, `CCN(Cc1ccccc1)S(=O)(=O)c1cc(C(=O)NCC2CCCCC2)ccc1OC`: -9.52%; `COC(=O)C1CC(O)CN1C(=O)c1ccco1` (centres unmarked): 10.6%.
Take `O=C(NCCCNC(=O)C(F)(F)C(F)F)C(F)(F)C(F)F`: the “hERG current change (%, negative = inhibition) at 10uM” value came to 6.91%.
Take `CCCCn1c(C)c(C(=O)O)c2cc(OC)ccc21`: the “hERG current change (%, negative = inhibition) at 10uM” value was determined as 1.59%.
Next, `O=[N+]([O-])c1ccc(C[n+]2cccc3ccc4cccnc4c32)cc1.[Br-]`: -62.6%; `O=C(Nc1nccs1)C1CCN(S(=O)(=O)c2ccccc2)CC1`: -14.1%; `CC(C)Oc1ccc(/C=C(\NC(=O)/C=C/c2ccco2)C(=O)NCCc2nc3ccccc3[nH]2)cc1`: -28.6%.
Regarding `OC1(c2cccc(C(F)(F)F)c2)CCN(Cc2nnnn2Cc2ccccc2)CC1`, the “hERG current change (%, negative = inhibition) at 10uM” value is given as 10.4%.
Next, `CCOc1cccc(NC(=O)CSc2nc(C)c3c(c2C#N)CCCC3)c1`: 0.331%.
Next, `O=C(NNC(=O)C1CCN(c2ncccn2)CC1)c1ccc(Cl)cc1`: 0.113%; `O=C(N1CCCCCC1)N1CCN(S(=O)(=O)c2ccccc2)CC1`: -11.9%; `CC1CCN(C(=S)NCCc2ccccc2)CC1`: -15.2%.
`COC(=O)c1sc(S(=O)(=O)NCc2cccs2)c(C(=O)OC)c1C`: the “hERG current change (%, negative = inhibition) at 10uM” value is -19.1%.
Next, `COc1ccc(Cc2nnc(NS(C)(=O)=O)s2)cc1`: 3.9%.
Next, `CCC1(CC)NC(=O)N(CC(=O)N2CCN(S(=O)(=O)c3cccc(F)c3)CC2)C1=O`: 7.12%; `COC(=O)CNC(=O)C(NC(=O)OCc1ccccc1)C(C)C` (centres unmarked) (Cbz-[ξV]-Gly-OMe): 16.1%; `COc1ccc(S(=O)(=O)N2CCC(CN3C(=O)c4cccc5cccc(c45)C3=O)CC2)cc1`: 7.22%.
For `CCO[C@@H]1OC(C(=O)NCc2ccccc2)=C[C@H](c2ccccc2)[C@H]1CCCO`, the “hERG current change (%, negative = inhibition) at 10uM” value stood at -18.7%.
For the compound `Cc1ccc(S(=O)(=O)N(C)c2ccc(OC(C)C(=O)N3CCCC3)cc2)cc1C` (centres unmarked), the “hERG current change (%, negative = inhibition) at 10uM” value is listed as -37.6%.
Next, `CCOCCCNC(=O)c1ccc2c(c1)ncn2-c1ccccc1OC`: -4.39%; `N=C1/C(=C/c2coc3ccccc3c2=O)C(=O)N=C2SC(c3ccco3)=NN12`: 12.8%.
Next, `COC(=O)c1ccc(NS(=O)(=O)c2ccc(-c3cc(C)no3)s2)cc1`: 10.5%; `CN(Cc1nccs1)C(=O)C1CCC(=O)N(CCc2ccc(Cl)cc2)C1` (centres unmarked): -81.5%.
Next, `Cc1ccccc1C(=O)Nc1ccccc1N1CCN(C(=O)c2ccccc2)CC1`: -74%.
For the compound `COc1ccc(S(=O)(=O)N2CCCN(CC(=O)Nc3ccccc3F)CC2)cc1`, the “hERG current change (%, negative = inhibition) at 10uM” value is reported as -55.7%.
As for `O=C(CCc1nc2ccccc2s1)N1CCN(S(=O)(=O)c2cccs2)CC1`, the “hERG current change (%, negative = inhibition) at 10uM” value is recorded as -66.7%.
Next, `CCCc1[nH]nc2c1C(c1ccsc1)C(C#N)=C(N)O2` (centres unmarked): -7.53%; `CCCCCCCNC(=O)C1(CC2CC(c3ccccc3)=NO2)CCNCC1` (centres unmarked): -58.8%.
Next, `O=c1c2ccccc2ncn1C1CCCCC1`: -19.4%; `COc1ccc(NC(=O)CSCC(=O)N2CCN(C(=O)c3ccco3)CC2)cc1`: -55.1%.
Regarding `CCCN(CC(=O)Nc1c(C)cccc1CC)C(=O)SCC`, the “hERG current change (%, negative = inhibition) at 10uM” value came to 10%.
Next, `NNC(=O)CSc1nc(-c2ccccc2)cn1-c1ccccc1`: -0.037%; `CN(CC(=O)NCc1ccc(F)cc1)Cc1cccc(Cl)c1`: 4.92%.
Next, `Cc1ccc2cc(C)c3nnc(SCC(=O)c4cccs4)n3c2c1C`: -23.1%; `CC(C)CCNC(=O)CN1N=C(c2ccc(Cl)cc2)CCC1=O`: -15.8%.
Next, `CN1C(=O)c2cccc3c(Br)ccc(c23)C1=O`: -16.2%; `O=C(NCCc1ccccc1)/C(=C/c1ccco1)c1ccccc1`: -13.8%; `Cc1ccc(S(=O)(=O)Nc2cccc(-n3cnnn3)c2)cc1C(=O)O`: 3.97%.
On to `COc1ccc(C(=O)N2CC3(C)C4CCC3(C)C2(C#N)C4)cc1OC` (centres unmarked), for which the “hERG current change (%, negative = inhibition) at 10uM” value was 4.65%.
Next, `N=c1c(-c2nc3ccccc3[nH]2)cc(C(=O)c2cccs2)nn1-c1ccccc1`: -50.2%.
For `Cc1ccc(SCC2=NN(c3nc(C)cc(C)n3)C(=O)C2)cc1`, the “hERG current change (%, negative = inhibition) at 10uM” value is reported as -16%.
